# Data reported in PubChem BioAssay AID1159580 (chemical genetic matrix, 2015).
# Among all 5,500 compounds or so, about 2,000 (36%) were called active. About 18% were inconclusive and are not listed. The list shows a part of the results. Values without a mark were called inactive. Cut-off read from the data, not from the text of the source: active = normalized growth mostly below about 0.91 (no sharp cut-off); inconclusive = no clear call, values can overlap the other calls; inactive = mostly above about 0.92.
# Assay: chemical genetic growth profiling, strain panel (AID 1159580);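 note: tested at 20 µM; growth read once vehicle control cultures reached saturation at 30 °C; 1 = growth at the plate median or of vehicle wells; lower values mean less growth of the strain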
# Details: S. cerevisiae deletion strains, growth OD
smiles,measurement,setting,value
CCOC(=O)c1c(C)cc(O)cc1O,normalized growth,"locus YJR066W, strain TOR1, hits give low values",0.853
same,normalized growth,"locus YKL009W, strain mrt4, hits give low values",0.924
same,normalized growth,"locus YKL068W, hits give low values",0.928 (active)
same,normalized growth,"locus YKL085W, strain MDH1 (second series), hits give low values",0.912 (active)
same,normalized growth,"locus YKL085W, strain MDH1, hits give low values",0.912 (active)
same,normalized growth,"locus YKL160W, strain elf1, hits give low values",0.911
same,normalized growth,"locus YKR001C, strain vps1, hits give low values",0.732 (active)
same,normalized growth,"locus YKR026C, strain gcn3, hits give low values",0.929
same,normalized growth,"locus YKR091W, strain srl3, hits give low values",0.942
same,normalized growth,"locus YLL001W, strain dnm1, hits give low values",0.919
same,normalized growth,"locus YLL026W, hits give low values",0.935
same,normalized growth,"locus YLL041C, strain sdh2, hits give low values",0.917 (active)
same,normalized growth,"locus YLR027C, strain aat2, hits give low values",0.93
same,normalized growth,"locus YLR039C, strain RIC1, hits give low values",0.604 (active)
same,normalized growth,"locus YLR058C, strain SHM2, hits give low values",0.906
same,normalized growth,"locus YLR102C, strain apc9, hits give low values",0.941
same,normalized growth,"locus YLR113W, strain HOG1, hits give low values",0.925
same,normalized growth,"locus YLR221C, strain rsa3, hits give low values",0.931
same,normalized growth,"locus YLR258W, strain gsy2, hits give low values",0.906 (active)
same,normalized growth,"locus YLR262C, strain YPT6 (second series), hits give low values",0.857
same,normalized growth,"locus YLR262C, strain YPT6, hits give low values",0.556 (active)
same,normalized growth,"locus YLR268W, strain sec22, hits give low values",0.964
same,normalized growth,"locus YLR320W, strain mms22, hits give low values",0.916
same,normalized growth,"locus YLR330W, strain CHS5, hits give low values",0.876 (active)
same,normalized growth,"locus YLR342W, strain FKS1, hits give low values",0.941
same,normalized growth,"locus YLR357W, strain rsc2, hits give low values",0.909
same,normalized growth,"locus YLR370C, strain arc18, hits give low values",0.895 (active)
same,normalized growth,"locus YLR371W, strain rom2, hits give low values",0.767 (active)
same,normalized growth,"locus YLR384C, strain iki3, hits give low values",0.937
same,normalized growth,"locus YLR418C, strain cdc73, hits give low values",0.758 (active)
same,normalized growth,"locus YML016C, strain PPZ1, hits give low values",0.888 (active)
same,normalized growth,"locus YML032C, strain rad52, hits give low values",0.897 (active)
same,normalized growth,"locus YML120C, strain ndi1, hits give low values",0.926
same,normalized growth,"locus YML124C, strain tub3, hits give low values",0.911 (active)
same,normalized growth,"locus YMR058W, strain fet3, hits give low values",0.914
same,normalized growth,"locus YMR078C, strain ctf18, hits give low values",0.881 (active)
same,normalized growth,"locus YMR125W, strain sto1, hits give low values",0.907
same,normalized growth,"locus YMR129W, hits give low values",0.949
same,normalized growth,"locus YMR205C, strain PFK2, hits give low values",0.91
same,normalized growth,"locus YMR223W, strain ubp8, hits give low values",0.898 (active)
same,normalized growth,"locus YMR231W, strain pep5, hits give low values",0.984
same,normalized growth,"locus YMR307W, strain GAS1, hits give low values",1.06
same,normalized growth,"locus YNL067W, strain RPL9B, hits give low values",0.899
same,normalized growth,"locus YNL071W, strain lat1, hits give low values",0.926
same,normalized growth,"locus YNL128W, strain TEP1, hits give low values",0.933
same,normalized growth,"locus YNL153C, strain GIM3, hits give low values",0.9
same,normalized growth,"locus YNL183C, strain NPR1, hits give low values",0.869
same,normalized growth,"locus YNL209W, strain ssb2, hits give low values",0.97
same,normalized growth,"locus YNL233W, strain BNI4, hits give low values",0.788 (active)
same,normalized growth,"locus YNL248C, strain rpa49, hits give low values",0.872 (active)
same,normalized growth,"locus YNL250W, strain rad50, hits give low values",0.862 (active)
same,normalized growth,"locus YNL271C, strain bni1, hits give low values",0.906 (active)
same,normalized growth,"locus YNL298W, strain CLA4, hits give low values",0.953
same,normalized growth,"locus YNL307C, strain MCK1, hits give low values",0.846 (active)
same,normalized growth,"locus YNL322C, strain KRE1 (second series), hits give low values",0.935
same,normalized growth,"locus YNR049C, strain mso1, hits give low values",0.92
same,normalized growth,"locus YNR052C, strain pop2, hits give low values",0.949
same,normalized growth,"locus YOL006C, strain TOP1, hits give low values",0.578
same,normalized growth,"locus YOL012C, strain htz1",1.06
same,normalized growth,"locus YOL147C, strain pex11, hits give low values",0.912 (active)
same,normalized growth,"locus YOR001W, strain rrp6, hits give low values",0.89 (active)
same,normalized growth,"locus YOR061W, strain CKA2, hits give low values",0.957
same,normalized growth,"locus YOR069W, strain VPS5, hits give low values",0.924 (active)
same,normalized growth,"locus YOR070C, strain gyp1, hits give low values",0.951
same,normalized growth,"locus YOR080W, strain dia2, hits give low values",0.942
same,normalized growth,"locus YOR083W, strain WHI5, hits give low values",0.89
same,normalized growth,"locus YOR106W, strain vam3, hits give low values",0.855 (active)
same,normalized growth,"locus YOR136W, strain idh2, hits give low values",0.928
same,normalized growth,"locus YOR144C, strain elg1, hits give low values",0.913 (active)
same,normalized growth,"locus YOR184W, strain ser1, hits give low values",0.915
same,normalized growth,"locus YOR231W, strain MKK1, hits give low values",0.905
same,normalized growth,"locus YOR265W, strain rbl2, hits give low values",0.913 (active)
same,normalized growth,"locus YOR270C, strain vph1, hits give low values",0.721 (active)
same,normalized growth,"locus YOR290C, strain snf2, hits give low values",0.88
same,normalized growth,"locus YOR316C, strain cot1, hits give low values",0.917 (active)
same,normalized growth,"locus YPL051W, strain arl3, hits give low values",0.956
same,normalized growth,"locus YPL055C, strain LGE1, hits give low values",0.922
same,normalized growth,"locus YPL078C, strain atp4, hits give low values",0.887 (active)
same,normalized growth,"locus YPL106C, strain sse1, hits give low values",0.88
same,normalized growth,"locus YPL240C, strain hsp82, hits give low values",0.952
same,normalized growth,"locus YPL256C, strain CLN2, hits give low values",0.839
same,normalized growth,"locus YPR119W, strain clb2, hits give low values",0.904 (active)
same,normalized growth,"locus YPR141C, strain kar3, hits give low values",0.901 (active)
same,normalized growth,"locus YPR163C, strain tif3, hits give low values",0.908 (active)
same,normalized growth,"locus YPR167C, strain met16, hits give low values",0.891 (active)
same,normalized growth,"strain wtn01, hits give low values",0.892 (active)
